# Source: PubChem BioAssay (NCATS)
# Inconclusive results are not listed. Activity calls are given as the source filed them. Calls follow the shape of the dose curve; as a rule, active = well fitted curve in the direction sought with a large enough effect in the signal ratio; inconclusive = small, poorly fitted or top-dose-only effect, or a change in a side signal; inactive = no such curve, though single readings can be large or run the other way; the % refers to the signal ratio.
# Target: Tumor necrosis factor (Homo sapiens) (UniProt P01375)
# Assay: qHTS assay to identify small molecules that stimulate Tumor Necrosis Factor-alpha (TNF-alpha) secretion (AID 651757)
# Conditions: Human cells, HTRF 665/615 ratio; series mostly up to 92.2 µM
# Source text: National Center for Advancing Translational Sciences [NCATS]
# NIH Chemical Genomics Center [NCGC]
# National Institutes of Environmental Health Sciences [NIEHS]
# National Toxicology Program [NTP]
# Tumor Necrosis Factor-alpha (TNF-alpha), a secreted cytokine, plays an important role in inflammatory diseases and immune disorders. TNF-alpha, a 17 kDa cytokine, is mainly secreted by activated macrophages and monocytes in response to several inflammatory and immunological stimuli. To study the effect of environmental chemicals on TNF-alpha secretion, a homogeneous TNF-alpha assay was developed using Time Resolved fluorescence (HTRF) technology based on Time Resolved Fluorescent Resonance Energy Transfer (TR-FRET) (Leister et al., Current Chemical Genomics, 5:21-29, 2011). This assay allows measuring TNF-alpha secreted from the cells in a 1536-well plate format.
# THP-1 cells were dispensed at 3000 cells/5ul/well in 1536-well white solid plates. After addition of 23 nl of compound, positive controls and DMSO only, the assay plates were incubated at 37 C for 17 hrs, followed by addition of 5 uLof mixture of cryptate labeled and XL665 labeled anti-TNF-alpha antibodies. After the assay plates were incubated at room temperature for 3 hr, the plates were measured by an EnVision plate reader.
# Sequence of Tumor necrosis factor (Homo sapiens) (P01375 whole entry, looked up): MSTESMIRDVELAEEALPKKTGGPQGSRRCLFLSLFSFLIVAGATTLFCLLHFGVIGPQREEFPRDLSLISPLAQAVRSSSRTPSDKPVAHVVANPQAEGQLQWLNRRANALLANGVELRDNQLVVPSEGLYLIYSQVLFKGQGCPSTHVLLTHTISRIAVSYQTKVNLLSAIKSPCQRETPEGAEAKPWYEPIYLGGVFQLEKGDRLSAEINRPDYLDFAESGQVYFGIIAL
row,SMILES,outcome
1,ClCC(Cl)CCl,inactive
2,NC1CCC(CC2CCC(N)CC2)CC1 (stereo not given),inactive
3,OCCBr,inactive
4,C=CCO,inactive
5,N#CC(O)c1ccccc1 (stereo not given),inactive
6,CC(C)(C)OOC(=O)c1ccccc1,inactive
7,N#CCCC#N,inactive
8,Cc1cc(C)cc(OP(=O)(Oc2cc(C)cc(C)c2)Oc2cc(C)cc(C)c2)c1,inactive
9,ClC(Br)Br,inactive
10,ClCC(Br)CBr (stereo not given),inactive
11,O=[N+]([O-])c1cc(Cl)c(Cl)cc1Cl,inactive
12,O=C(O)C(Cl)(Cl)Br,inactive
13,C1CC2OC2CC1C1CO1 (stereo not given),inactive
14,O=S(=O)(Cl)c1ccccc1,inactive
15,c1ccc(N=NNc2ccccc2)cc1,inactive
16,Cc1ccc(OP(=O)(Oc2ccc(C)cc2)Oc2ccc(C)cc2)cc1,inactive
17,O=P(OCCCl)(OCCCl)OCCCl,inactive
18,Cc1ccc2c(C)cccc2c1,inactive
19,C/C=C/C=O,inactive
20,CN=C=O,inactive

row,SMILES,outcome
1,O=C(O)c1cccc(Cl)c1,inactive
2,CC(C)(C)C(O)(CCc1ccc(Cl)cc1)Cn1cncn1 (stereo not given),inactive
3,Cc1ccc(N)c(C)c1,inactive
4,Clc1cccc(Cl)c1Cl,inactive
5,BrC(Br)Br,inactive
6,CC(C)OS(C)(=O)=O,inactive
7,Nc1ccc(-c2ccccc2)cc1,inactive
8,NNC(N)=S,inactive
9,Clc1cccc(Cl)c1,inactive
10,CSSC,inactive
11,O=C(O)C(Br)CBr (stereo not given),inactive
12,CCCCCCCCCCCOC(=O)c1ccccc1C(=O)OCCCCCCCCCCC,inactive
13,CN(C)C(=O)Nc1ccc(Cl)cc1,inactive
14,CC(C)Br,inactive
15,CC(C)CC(C)N (stereo not given),inactive
16,C[N+](=O)[O-],inactive
17,Brc1cccc(-c2ccccc2)c1,inactive
18,Nc1cc(Cl)ccc1Cl,inactive
19,N#CCc1ccccc1,inactive
20,ClC(Cl)c1ccccc1,inactive
